Where “and” joins values, the source holds several entries; their conditions need not be identical. Equal values may be shown once. Records with an inconclusive call do not appear. Where a call stands in place of a potency, no number is given. Calls of active or inactive are those of the source. Unless noted, calls come from the whole dose curve; as a rule, active = well fitted curve in the direction sought with a large enough effect; inconclusive = small, poorly fitted or top-dose-only effect, or another doubt; inactive = no such curve, though single readings can be large; an effect the other way counts as inactive or inconclusive.
Legend:
[1] = molecular target: Cytochrome P450 1A2 (Homo sapiens) (UniProt P05177); assay: p450-cyp1a2 (AID 410; calls by dose curve)
Procedure, shortened: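 Human CYP1A2 (20nM) demethylated Luciferin-ME at its Km (100uM) in 100mM KPO4. After 10 min compound preincubation, NADPH regeneration ran the reaction 60 min at room temperature. Luciferin was read by luminescence, normalized to 57 uM furafylline.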

[2] = molecular target: Glucocorticoid receptor (Homo sapiens) (UniProt P04150); assay: GR-GFP Redistribution (AID 450;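 active = compounds whose dose series gives a full or clear partial fitted curve of increased nuclear translocation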; note: potency is the fitted concentration of half-maximal effect); conditions: U2OS GR-GFP nuclear translocation, laser cytometry, 2 h
[3] = molecular target: Glucocorticoid receptor (Homo sapiens) (UniProt P04150); assay: GR-EFC Redistribution (AID 451; calls by dose curve; note: potency is the fitted concentration of half-maximal effect); conditions: CHO-K1 GR-EFC translocation, beta-gal luminescence, 2 h
Procedure, shortened: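 CHO-K1 cells stably expressing nuclear-localized β-gal enzyme acceptor and GR fused C-terminally to the enzyme donor fragment; ligand-driven nuclear translocation restores β-gal by complementation. Compounds titrated up to 46 uM final, 2 h at 37 °C; luminescence read.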

[4] = molecular target: Mitogen-activated protein kinase 10 (Mus musculus) (UniProt Q61831); assay: JNK3 AlphaScreen Assay (AID 530; active = well fitted curve in either direction with a large enough effect, not every such curve was filed as active;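 note: kinase came from lysate of stimulated human HepG2 cells; signal reports phosphorylation of biotinylated GST-cJun 1-79 at Ser73 with 10 µM ATP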)
Procedure, shortened: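 JNK3 came from HepG2 lysates pre-activated with IL-1beta and TNF-alpha and phosphorylated biotinylated GST-cJun (1-79) at 10 uM ATP, pH 7.6, room temperature. Compounds were titrated. AlphaScreen signal used anti-phospho-cJun (Ser73) antibody.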

[5] = molecular target: 3',5'-cyclic-AMP phosphodiesterase 4B (Homo sapiens) (UniProt Q07343); assay: qHTS Assay for Inhibitors of PDE-IV (AID 607; active = well fitted activation curve with a large enough effect in the main read-out, with a control signal flat, not every such curve was filed as active)
Procedure, shortened: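 Live HEK293 cells with a modified cyclic nucleotide-gated (CNG) channel report intracellular cAMP via membrane-potential dye fluorescence (ex 535/em 590 nm). Endogenous PDE-IV was targeted. Compounds were tested at up to 22.9 uM final; RO 20-1724 100 uM served as control.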

[6] = qHTS Assay for Lipid Storage Modulators (AID 1519; calls by dose curve); conditions: Drosophila S3 cells, BODIPY lipid droplet/cell ratio, laser cytometry, cells loaded with oleic acid
Procedure, shortened: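 Cells seeded at 5,000 per well were treated with compounds over a concentration series and loaded with oleic acid (400 uM, as added). Lipid droplet fluorescence (488 nm excitation, 500-530 nm channel) was read by laser-scanning cytometry and normalized to 20 uM Triacsin C.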

[7] = molecular target: Ubiquitin carboxyl-terminal hydrolase 1 (Homo sapiens) (UniProt O94782); assay: Inhibitors of USP1/UAF1: Pilot qHTS (AID 504865);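 note: rhodamine fluorescence freed from ubiquitin-rhodamine substrate followed over time; top concentration of the series differs between compounds; nearly all actives have a fitted effect of over 35% in size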
Procedure, shortened: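 In 50mM HEPES pH 7.8 containing 0.5mM EDTA, 1mM TCEP, 0.1 mg/ml BSA and 0.01% Tween-20, 1nM USP1/UAF1 is exposed to compound for 15 min, then Ub-Rho (150nM final) is added and fluorescence is read over time.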

[8] = molecular target: DNA dC->dU-editing enzyme APOBEC-3G (Homo sapiens) (UniProt Q9HC16); assay: qHTS for inhibitors of Vif-A3G interactions: Validation (AID 588379)
Procedure, shortened: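 HeLa cells stably expressing Vif and A3G-eYFP, 700 cells/well, incubated overnight at 37 deg C, then exposed to compound overnight at 37 deg C. Inhibition of Vif-mediated degradation read as increased yellow fluorescence (Ex 488/Em 500-530) by laser-scanning cytometry.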

[9] = test system: Zika virus NS2B-NS3 protease; assay: Primary screen GU AMC qHTS for Zika virus inhibitors (AID 1347154); note: nearly all actives have a fitted effect of over 70% in size
Procedure, shortened: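 Unlinked Zika NS2B hydrophilic domain/NS3 protease domain noncovalent complex (25 nM final) in 10 mM Tris-HCl pH 8.0, 0.01% Tween 20, with AMC peptide substrate. Fluorescence (ex 340, em 450 nm) change over 15 min, room temperature; percent inhibition fitted to 4-parameter Hill equation.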

[10] = molecular target: Cytochrome P450 3A4 (Homo sapiens) (UniProt P08684); assay: qHTS Assay for Activators of Cytochrome P450 3A4 (AID 885); note: nearly all actives have a fitted effect of over 65% in size
Procedure, shortened: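 Quantitative HTS format: compounds preincubated with 20nM human CYP3A4 and Luciferin-PPXE substrate at KM, reaction started by NADPH regeneration, stopped after 60 min, luciferase luminescence read 20 min later.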

[11] = Primary qHTS for small molecule stabilizers of the endoplasmic reticulum resident proteome: Secreted ER Calcium Modulated Protein (SERCaMP) assay (AID 1508630)
Procedure, shortened: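 GLuc-SERCaMP-expressing SH-SY5Y cells, pretreated 16 h with compound, are challenged with thapsigargin to empty ER calcium stores; after 4 h, coelenterazine is added directly to the medium and luminescence is imaged.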

[12] = AP1 Signaling Pathway (AID 357; active = well fitted curve in either direction with a large enough effect, not every such curve was filed as active;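 note: ME-180 reporter cells stimulated with EGF at its EC50 level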); conditions: ME-180 AP-1-bla reporter, EGF-induced, beta-lactamase ratio, 5 h
Procedure, shortened: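 Cells are seeded overnight, exposed to compound titrations and an EC50 level of EGF for 5 hours at 37 °C, then loaded with CCF4 dye for 2.5 hours. Beta-lactamase activity under the AP-1 element is read as a blue/green ratio.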

[13] = NFAT Signaling Pathway (AID 444; active = well fitted curve in either direction with a large enough effect, not every such curve was filed as active;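 note: carbachol stimulus at about its EC50 of 1 µM final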); conditions: Jurkat NFAT-bla M1, carbachol, beta-lactamase ratio, 5 h; at 38 µM (top of the series)
Procedure, shortened: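 Jurkat cells carrying an NFAT-driven β-lactamase reporter and co-transfected muscarinic M1 receptor were treated with compound plus carbachol (1 uM final, an EC50 level) for 5 h at 37 °C. CCF4 loading followed for 1 h at RT; 460/530 nm ratio gave %activity.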

[14] = Stat Signaling Pathway (AID 446; active = well fitted curve in either direction with a large enough effect, not every such curve was filed as active;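 note: ME-180 cervical cancer cells given 40 pM IL-6 alongside compound; SIE-controlled beta-lactamase reporter measured as 460/530 nm FRET emission ratio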); conditions: ME-180 (cervical carcinoma) SIE beta-lactamase reporter, IL-6 stimulated, 5 h
Procedure, shortened: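 IL-6/STAT signaling read in ME-180 cells via an SIE beta-lactamase reporter. Stimulus was 40 pM IL-6 (its AC50) for 5 hrs, so both activation and inhibition register.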

[15] = molecular target: Guanine nucleotide-binding protein G(i) subunit alpha-1 (Homo sapiens) (UniProt P63096); assay: qHTS Assay for Inhibitors of RGS12 GoLoco Motif Activity (Green Fluorophore) (AID 879);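 note: negative values mean loss of peptide binding seen as reduced polarization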
Procedure, shortened: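 Fluorescence polarization assay: 50 nM Gαi1 with 10 nM FITC-labeled RGS12 GoLoco peptide in 10 mM Tris pH 7.5, 150 mM NaCl, 0.1 mM GDP, 0.05% NP40, 10 min at room temperature with compound.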

[16] = qHTS Assay for Identification of Small Molecule Antagonists for NFkB Signaling Pathway (AID 895; active = well fitted inhibition curve with a large enough effect in the signal ratio, with a control signal flat, not every such curve was filed as active; the % refers to the signal ratio)
Procedure, shortened: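 NFkB-bla ME-180 cervical carcinoma cells with beta-lactamase reporter under NFkB response element; compounds added, then TNF alpha at 10 pM final (EC50), 5 h at 37 C. LiveBLAzer substrate 2 h, room temperature; emission 460/530 nm at 405 nm excitation.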

[17] = molecular target: Cytochrome P450 2C19 (Homo sapiens) (UniProt P33261); assay: qHTS Assay for Inhibitors and Substrates of Cytochrome P450 2C19 (AID 899); note: nearly all actives have a fitted effect of over 60% in size
Procedure, shortened: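 Human CYP2C19 (5nM) with Luciferin-H EGE at 10uM (its KM) in 50mM KPO4 was preincubated with compound for 10 min at 37C. NADPH regeneration started a 60 min 37C reaction. Luciferin was read by luminescence, normalized to 57uM ketoconazole.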

[18] = qHTS Assay for Identification of Small Molecule Agonists for Thrombopoietin (TPO) Signaling Pathway (AID 917)
Procedure, shortened: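 Luminescence from a Glycoprotein IIb promoter–driven luciferase reporter served as read-out in murine Ba/F3 cells carrying the human TPO receptor. Cells, deprived of IL-3 overnight, received compounds with 26 pM TPO and were incubated 24 hrs at 37 C.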

[19] = molecular target: Muscarinic acetylcholine receptor M1 (Rattus norvegicus) (UniProt P08482); assay: qHTS Assay for Antagonists of Acetylcholine Muscarinic M1 Receptor: Measurement of IP-One Response (AID 944); note: nearly all actives have a fitted effect of over 75% in size
Procedure, shortened: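 CHO cells expressing rat M1 receptor, recovered overnight, were pre-incubated 10 min with compound, then stimulated 30 min with carbachol at EC80 (200 nM) in LiCl-containing buffer, pH 7.4. IP1 accumulation was read by HTRF (620/665 nm).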

[20] = molecular target: Pyruvate kinase (Leishmania mexicana) (UniProt Q27686); assay: qHTS Validation Assay for Inhibitors of Leishmania Mexicana Pyruvate Kinase (AID 945)
Procedure, shortened: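 Substrate mix (0.5 mM PEP, 0.1 mM ADP, 7 mM MgCl2, 50 mM KCl, pH 7.2 imidazole) received compound by pin tool, then 0.2 nM LmPYK E451W. After 1 h at room temperature, PKLight was added and luminescence measured.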

[21] = molecular target: Pyruvate kinase PKM (Homo sapiens) (UniProt P14618); assay: qHTS Assay for Activators of Human Muscle Pyruvate Kinase (AID 954; active = well fitted curve in the direction sought with a large enough effect, not every such curve was filed as active)
Procedure, shortened: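 Enzyme was run at intermediate activity so both inhibitors and activators could be detected. ATP formed from ADP and PEP by 0.1 nM human PKM2 during a 1 h room-temperature incubation was quantified by coupled luciferase luminescence.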

[22] = molecular target: Alpha-galactosidase A (Homo sapiens) (UniProt P06280); assay: Counterscreen for Glucocerebrosidase Inhibitors: qHTS Assay for Human alpha-Galactosidase at pH 4.5 (AID 992)
Procedure, shortened: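 Read-out is 4-methylumbelliferone fluorescence (365 nm excitation, 440 nm emission) after a pH 10 NaOH/glycine stop. Reactions held 2 nM enzyme and 80 uM substrate at pH 4.5 for 20 min at room temperature.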

[23] = molecular target: alpha-glucosidase (Oryza sativa, rice) (UniProt Q653V4); assay: Counterscreen for Glucocerebrosidase Inhibitors: qHTS Assay for Rice alpha-Glucosidase at pH 5.0 (AID 997)
Procedure, shortened: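 Rice alpha-glucosidase (4 nM final) with 400 uM 4-methylumbelliferyl-alpha-D-glucopyranoside in citrate buffer pH 5.0, 20 min at room temperature, stopped at pH 10; fluorescence 365/440 nm, compounds 0.7 nM–77 uM, AC50 from Hill fits.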

[24] = measured here: cell count channel max response
[25] = measured here: lipid channel max response

Sequence of DNA dC->dU-editing enzyme APOBEC-3G (Homo sapiens) (Q9HC16 whole entry, looked up): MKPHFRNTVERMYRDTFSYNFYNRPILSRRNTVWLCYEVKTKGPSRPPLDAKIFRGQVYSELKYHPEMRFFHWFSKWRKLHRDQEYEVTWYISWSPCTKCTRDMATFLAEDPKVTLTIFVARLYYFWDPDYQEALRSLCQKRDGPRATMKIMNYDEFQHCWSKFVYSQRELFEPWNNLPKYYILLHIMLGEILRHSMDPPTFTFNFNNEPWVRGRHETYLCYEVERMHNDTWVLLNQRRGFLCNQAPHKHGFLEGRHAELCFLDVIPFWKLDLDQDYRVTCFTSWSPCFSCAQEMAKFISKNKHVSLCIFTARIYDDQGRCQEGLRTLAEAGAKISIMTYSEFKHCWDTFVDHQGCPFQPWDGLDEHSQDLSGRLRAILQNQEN
Sequence of 3',5'-cyclic-AMP phosphodiesterase 4B (Homo sapiens) (Q07343 whole entry, looked up): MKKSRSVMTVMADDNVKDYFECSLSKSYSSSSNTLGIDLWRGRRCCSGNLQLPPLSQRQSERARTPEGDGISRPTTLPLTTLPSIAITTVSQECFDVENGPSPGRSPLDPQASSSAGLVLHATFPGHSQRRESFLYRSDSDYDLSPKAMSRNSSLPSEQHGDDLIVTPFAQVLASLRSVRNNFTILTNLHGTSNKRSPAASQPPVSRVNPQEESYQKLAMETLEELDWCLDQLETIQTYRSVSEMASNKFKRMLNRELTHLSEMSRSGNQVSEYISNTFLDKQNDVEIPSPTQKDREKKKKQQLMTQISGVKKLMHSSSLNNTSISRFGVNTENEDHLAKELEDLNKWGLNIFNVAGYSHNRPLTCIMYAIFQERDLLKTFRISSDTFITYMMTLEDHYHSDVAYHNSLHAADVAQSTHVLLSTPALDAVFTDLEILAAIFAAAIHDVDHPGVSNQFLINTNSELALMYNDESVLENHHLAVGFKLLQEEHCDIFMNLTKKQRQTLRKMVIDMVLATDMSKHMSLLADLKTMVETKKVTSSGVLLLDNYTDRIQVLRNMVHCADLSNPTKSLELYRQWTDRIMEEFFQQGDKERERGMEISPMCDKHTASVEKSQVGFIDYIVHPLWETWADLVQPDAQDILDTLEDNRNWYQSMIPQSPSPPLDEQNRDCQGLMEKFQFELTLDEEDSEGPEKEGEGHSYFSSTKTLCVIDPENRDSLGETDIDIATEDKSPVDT
Sequence of Glucocorticoid receptor (Homo sapiens) (P04150 whole entry, looked up, the tested form may be a part): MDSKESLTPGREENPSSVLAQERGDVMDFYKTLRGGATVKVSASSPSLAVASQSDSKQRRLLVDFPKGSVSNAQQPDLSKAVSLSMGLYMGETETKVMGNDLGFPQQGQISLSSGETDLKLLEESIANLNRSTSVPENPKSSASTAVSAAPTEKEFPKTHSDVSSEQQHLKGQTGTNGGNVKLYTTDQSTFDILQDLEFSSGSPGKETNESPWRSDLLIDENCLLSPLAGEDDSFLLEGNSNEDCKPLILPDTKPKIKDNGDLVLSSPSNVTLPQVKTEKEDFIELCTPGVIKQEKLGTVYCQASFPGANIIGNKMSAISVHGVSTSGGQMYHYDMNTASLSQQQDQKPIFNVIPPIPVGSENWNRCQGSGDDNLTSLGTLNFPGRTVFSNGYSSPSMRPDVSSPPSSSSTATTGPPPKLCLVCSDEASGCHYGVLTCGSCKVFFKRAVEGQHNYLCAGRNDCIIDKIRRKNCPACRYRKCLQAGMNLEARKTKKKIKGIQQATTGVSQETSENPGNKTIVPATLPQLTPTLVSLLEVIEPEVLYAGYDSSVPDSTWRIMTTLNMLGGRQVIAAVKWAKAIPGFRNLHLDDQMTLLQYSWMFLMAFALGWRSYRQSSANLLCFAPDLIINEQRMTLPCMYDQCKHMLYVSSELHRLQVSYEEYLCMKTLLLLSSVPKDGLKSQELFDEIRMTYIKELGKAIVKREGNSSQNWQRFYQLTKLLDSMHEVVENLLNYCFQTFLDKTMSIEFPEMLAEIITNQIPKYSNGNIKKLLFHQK
Sequence of Cytochrome P450 1A2 (Homo sapiens) (P05177 whole entry, looked up): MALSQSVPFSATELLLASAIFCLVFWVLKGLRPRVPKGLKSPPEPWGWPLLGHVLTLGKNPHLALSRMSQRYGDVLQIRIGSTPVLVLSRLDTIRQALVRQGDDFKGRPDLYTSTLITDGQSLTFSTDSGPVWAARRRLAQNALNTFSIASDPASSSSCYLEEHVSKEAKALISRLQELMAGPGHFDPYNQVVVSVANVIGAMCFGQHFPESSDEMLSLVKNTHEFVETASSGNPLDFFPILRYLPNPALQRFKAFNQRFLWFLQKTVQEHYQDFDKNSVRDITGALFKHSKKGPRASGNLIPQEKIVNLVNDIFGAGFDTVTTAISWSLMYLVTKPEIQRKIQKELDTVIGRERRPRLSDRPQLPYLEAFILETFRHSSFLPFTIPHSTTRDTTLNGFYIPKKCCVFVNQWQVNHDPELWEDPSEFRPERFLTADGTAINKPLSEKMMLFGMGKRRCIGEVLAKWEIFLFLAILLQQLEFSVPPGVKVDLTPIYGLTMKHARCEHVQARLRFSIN
Sequence of Ubiquitin carboxyl-terminal hydrolase 1 (Homo sapiens) (O94782 whole entry, looked up): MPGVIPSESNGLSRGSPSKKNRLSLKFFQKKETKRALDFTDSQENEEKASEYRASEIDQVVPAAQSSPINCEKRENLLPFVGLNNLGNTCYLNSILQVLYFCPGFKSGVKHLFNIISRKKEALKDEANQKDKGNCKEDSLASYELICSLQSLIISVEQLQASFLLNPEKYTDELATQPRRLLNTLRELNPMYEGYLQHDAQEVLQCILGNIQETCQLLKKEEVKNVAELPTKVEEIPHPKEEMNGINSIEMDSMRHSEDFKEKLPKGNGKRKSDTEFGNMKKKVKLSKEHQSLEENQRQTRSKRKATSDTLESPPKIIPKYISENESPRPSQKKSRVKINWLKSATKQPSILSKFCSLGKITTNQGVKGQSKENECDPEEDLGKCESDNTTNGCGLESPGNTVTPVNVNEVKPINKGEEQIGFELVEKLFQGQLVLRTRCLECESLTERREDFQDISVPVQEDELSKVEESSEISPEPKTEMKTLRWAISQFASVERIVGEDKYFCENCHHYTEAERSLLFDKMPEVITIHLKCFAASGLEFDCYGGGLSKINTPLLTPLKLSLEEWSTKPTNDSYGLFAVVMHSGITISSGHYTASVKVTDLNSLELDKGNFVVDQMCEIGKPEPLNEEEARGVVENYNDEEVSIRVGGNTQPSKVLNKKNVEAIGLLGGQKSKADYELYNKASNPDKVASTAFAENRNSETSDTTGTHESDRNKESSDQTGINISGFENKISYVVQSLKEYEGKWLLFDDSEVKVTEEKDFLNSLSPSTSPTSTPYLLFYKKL
Sequence of Pyruvate kinase PKM (Homo sapiens) (P14618 whole entry, looked up): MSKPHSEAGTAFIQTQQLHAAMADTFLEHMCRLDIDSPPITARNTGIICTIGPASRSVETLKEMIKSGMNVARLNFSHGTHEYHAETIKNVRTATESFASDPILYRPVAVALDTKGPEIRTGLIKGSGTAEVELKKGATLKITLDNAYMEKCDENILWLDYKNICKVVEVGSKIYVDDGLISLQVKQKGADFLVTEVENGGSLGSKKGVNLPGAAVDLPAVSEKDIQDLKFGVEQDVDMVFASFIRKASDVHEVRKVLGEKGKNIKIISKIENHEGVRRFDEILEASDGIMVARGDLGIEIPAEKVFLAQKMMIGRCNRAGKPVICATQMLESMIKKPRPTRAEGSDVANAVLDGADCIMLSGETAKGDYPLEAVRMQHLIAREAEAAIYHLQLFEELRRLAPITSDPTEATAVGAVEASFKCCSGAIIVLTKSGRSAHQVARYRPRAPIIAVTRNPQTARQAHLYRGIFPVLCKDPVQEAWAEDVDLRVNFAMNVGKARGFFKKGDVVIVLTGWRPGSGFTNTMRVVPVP
Sequence of Muscarinic acetylcholine receptor M1 (Rattus norvegicus) (P08482 whole entry, looked up): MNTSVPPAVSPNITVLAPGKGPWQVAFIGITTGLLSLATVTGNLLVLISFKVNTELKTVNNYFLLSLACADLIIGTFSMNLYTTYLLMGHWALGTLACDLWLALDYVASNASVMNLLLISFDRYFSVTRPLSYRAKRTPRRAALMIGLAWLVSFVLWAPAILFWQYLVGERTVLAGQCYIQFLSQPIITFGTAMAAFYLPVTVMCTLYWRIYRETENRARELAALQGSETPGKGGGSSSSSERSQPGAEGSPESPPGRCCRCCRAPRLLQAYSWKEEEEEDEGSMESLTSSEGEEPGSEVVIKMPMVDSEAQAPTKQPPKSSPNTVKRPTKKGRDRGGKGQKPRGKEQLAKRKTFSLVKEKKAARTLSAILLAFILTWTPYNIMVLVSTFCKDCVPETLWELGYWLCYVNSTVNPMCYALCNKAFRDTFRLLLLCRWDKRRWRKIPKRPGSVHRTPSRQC
Sequence of Alpha-galactosidase A (Homo sapiens) (P06280 whole entry, looked up): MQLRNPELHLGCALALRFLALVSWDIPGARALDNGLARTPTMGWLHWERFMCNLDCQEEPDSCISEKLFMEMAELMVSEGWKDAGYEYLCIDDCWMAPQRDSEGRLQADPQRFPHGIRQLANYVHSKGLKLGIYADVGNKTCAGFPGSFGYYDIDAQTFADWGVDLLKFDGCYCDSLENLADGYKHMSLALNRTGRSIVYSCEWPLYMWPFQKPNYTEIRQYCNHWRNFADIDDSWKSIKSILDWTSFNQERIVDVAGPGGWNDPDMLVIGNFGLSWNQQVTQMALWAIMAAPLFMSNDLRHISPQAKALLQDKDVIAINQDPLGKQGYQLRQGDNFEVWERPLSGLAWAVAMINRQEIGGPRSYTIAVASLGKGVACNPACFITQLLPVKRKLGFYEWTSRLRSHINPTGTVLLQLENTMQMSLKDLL
Sequence of Guanine nucleotide-binding protein G(i) subunit alpha-1 (Homo sapiens) (P63096 whole entry, looked up): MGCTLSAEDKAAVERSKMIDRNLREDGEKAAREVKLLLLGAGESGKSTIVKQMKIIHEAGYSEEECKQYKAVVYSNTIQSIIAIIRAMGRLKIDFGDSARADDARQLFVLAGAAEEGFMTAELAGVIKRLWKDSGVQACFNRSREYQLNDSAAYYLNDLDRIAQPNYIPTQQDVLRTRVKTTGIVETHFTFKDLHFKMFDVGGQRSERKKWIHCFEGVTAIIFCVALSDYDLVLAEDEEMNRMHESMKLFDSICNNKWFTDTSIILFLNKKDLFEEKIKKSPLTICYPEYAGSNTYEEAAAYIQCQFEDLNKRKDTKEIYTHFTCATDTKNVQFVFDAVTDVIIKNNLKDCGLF

In the case of `CS(=O)(=O)Nc1c(O)ccc2c1CCC[C@H]2C1=NCCN1`, the Potency [1] is reported as “inactive”, the Potency [2] is reported as > 46 µM (inactive) and the Potency [3] is reported as > 46 µM (inactive). For the same compound, the Potency [4] was “inactive”, the Potency [5] was “inactive” and the activity change, negative = inhibition ([6]; at 57.5 µM (top of the series)) was -4.88% (inactive). The max response [6, 24] was -12.4%, the max response [6, 25] was -17.3% and the Potency [7] was “inactive”. For the same compound, the Potency [8] was “inactive” and the Potency [9] was “inactive”.

For `c1ccc(N2CCN(Cc3nc4ccccc4[nH]3)CC2)nc1`, the Potency [10] was “inactive”, the Potency [9] was “inactive” and the Potency [11] was “inactive”.

In the case of `NCCCCCCNS(=O)(=O)c1ccc2c(Cl)cccc2c1`, the Potency [3] is reported as > 46 µM (inactive), the Potency [4] is reported as “inactive” and the Potency [8] is reported as “inactive”. For the same compound, the Potency [9] was “inactive” and the Potency [11] was “inactive”.

In the case of `CC(C)NC[C@H](O)c1ccc(NS(C)(=O)=O)cc1`, the activity change, negative = inhibition ([12]; at 17.2 µM (top of the series)) is reported as -5.04% (inactive), the activity change, negative = inhibition ([12]; at 38 µM (top of the series)) is reported as -0.189% (inactive) and the Potency [1] is reported as “inactive”. The activity change, negative = inhibition [13] was -7.39% (inactive), the activity, negative = inhibition ([14]; at 17.2 µM (top of the series)) was -2.38% (inactive) and the activity, negative = inhibition ([14]; at 38 µM (top of the series)) was 2.96% (inactive). The Potency [2] was > 46 µM (inactive) and > 20.6 µM (inactive), the Potency [3] was > 46 µM (inactive) and > 20.6 µM (inactive) and the Potency [4] was “inactive”. The Potency [5] was “inactive”, the outcome [15] was “inactive” and the Potency [16] was “inactive”. For the same compound, the Potency [17] was “inactive”, the Potency [18] was “inactive” and the Potency [19] was “inactive”. For the same compound, the Potency [20] was “inactive”, the outcome [21] was “inactive” and the outcome [22] was “inactive”. For the same compound, the outcome [23] was “inactive”, the activity change, negative = inhibition ([6]; at 25.7 µM (top of the series)) was -2.05% (inactive) and the activity change, negative = inhibition ([6]; at 57.5 µM (top of the series)) was -2.56% (inactive). The max response [6, 24] was -18.7% and 20.5%, the max response [6, 25] was -18.8% and 17.8% and the Potency [7] was “inactive”. The Potency [8] was “inactive” and the Potency [9] was “inactive”.

Reference: PubChem BioAssay (NCATS)
